From PubChem BioAssay (NCATS)
Inconclusive results are not listed. Entries that show only a call come without a potency. Unmarked numbers belong to inactive results. The source made the active and inactive calls. Calls come from the whole dose curve; as a rule, active = well fitted curve in the direction sought with a large enough effect; inconclusive = small, poorly fitted or top-dose-only effect, or another doubt; inactive = no such curve, though single readings can be large; an effect the other way counts as inactive or inconclusive.

Tests used:
[1] = target: Cellular tumor antigen p53 (Homo sapiens) (UniProt P04637); assay: Primary qHTS for small molecule compounds that upregulate eGFP-tagged delta133p53alpha (in N-terminal) cells. (AID 2060322); details: NCI-H358 eGFP-delta133p53alpha fluorescence, 24 h; activation: active compounds read high; note: nearly all actives have a fitted effect of over 75% in size; note: potency is the fitted concentration of half-maximal effect; for activation: series mostly up to about 56 µM
Cellular tumor antigen p53 (Homo sapiens), sequence (P04637 whole entry, looked up): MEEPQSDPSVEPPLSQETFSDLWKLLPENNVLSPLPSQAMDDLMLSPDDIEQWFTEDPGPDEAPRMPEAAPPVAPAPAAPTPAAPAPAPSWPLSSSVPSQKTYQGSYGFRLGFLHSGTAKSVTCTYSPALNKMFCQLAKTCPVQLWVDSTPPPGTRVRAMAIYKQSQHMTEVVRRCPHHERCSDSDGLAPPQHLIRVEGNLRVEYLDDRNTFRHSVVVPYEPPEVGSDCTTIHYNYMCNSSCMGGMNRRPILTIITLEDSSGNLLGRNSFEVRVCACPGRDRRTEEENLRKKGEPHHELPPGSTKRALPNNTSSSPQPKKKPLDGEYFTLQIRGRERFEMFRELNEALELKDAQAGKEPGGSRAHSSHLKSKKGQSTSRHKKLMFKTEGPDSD
How it was run: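 NCI-H358 cells pre-induced 24 h with 10 ng/ml doxycycline to express N-terminal eGFP-delta133p53alpha, then dosed 24 h at 37C without doxycycline; fixed, Hoechst-stained, GFP intensity by laser scanning cytometry, normalized to DMSO (0%) and 57.5 uM 5-azacytidine (100%).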

[2] = target: Aldehyde dehydrogenase, mitochondrial (Homo sapiens) (UniProt P05091); assay: qHTS for Inhibitors of the Aldehyde Dehydrogenase Family (ALDH2) Primary screen (AID 2061308); note: nearly all actives have a fitted effect of over 55% in size
[3] = target: Retinaldehyde dehydrogenase 3 (Homo sapiens) (UniProt P47895); assay: qHTS for Inhibitors of the Aldehyde Dehydrogenase Family (ALDH1A3) Primary screen (AID 2061315)

| SMILES | activation [1] | Potency [2] | Potency [3] | activity change, negative = inhibition [2] | activity change, negative = inhibition [3] | Potency [1] |
| --- | --- | --- | --- | --- | --- | --- |
| COC(=O)C1=CO[C@@H](O[C@@H]2O[C@H](CO)[C@@H](O)[C@H](O)[C@H]2O)[C@@H]2[C@@H](C(=O)O)CC[C@H]12 | -5.34% | inactive | inactive |  |  |  |
| CC(C)c1ccc(CO)cc1O[C@@H]1O[C@H](CO)[C@@H](O)[C@H](O)[C@H]1O | -11.5% | inactive | inactive |  |  |  |
| C=C1CCCC2(C)CC3(OC)OC(=O)C(C)=C3CC12 (configuration not stated) | 16.1% | inactive | inactive |  |  |  |
| CC(C)C[C@H](CC(=O)NO)C(=O)N[C@H](C(=O)N[C@@H](C)C(=O)NCCN)C(C)(C)C | 3.67% |  |  | 1.06% [at 11.2 µM] | -12.1% [at 11.2 µM] |  |
| C=CC[N+]1([C@H]2C[C@H]3[C@@H]4CC[C@H]5C[C@H](OC(C)=O)[C@@H](N6CCCCC6)C[C@]5(C)[C@H]4CC[C@]3(C)[C@H]2OC(=O)CC)CCCCC1 | -3.67% | inactive | inactive |  |  |  |
| C=C1C(=O)O[C@@H]2[C@H]1CC[C@H](C)C(CCC(=O)O)C2(C)O (some centres not stated) |  | inactive | inactive |  |  | 23.9 µM (active) |
| C=C[C@](C)(CC/C=C(\C)C(=O)O)O[C@@H]1OC[C@H](O)[C@H](O)[C@H]1O | 7.14% | inactive | inactive |  |  |  |
| C=C1CC[C@@H]2[C@](C)(CO)[C@H](O)CC[C@@]2(C)[C@@H]1C/C=C1/C(=O)OCC1OC(=O)/C(=C/CO)C(O)C[C@@H]1C(=C)CC[C@@H]2[C@](C)(CO)[C@H](O)CC[C@]21C (some centres not stated) | 13% | inactive | inactive |  |  |  |
| CCCN1CCC(c2cccc(S(C)(=O)=O)c2)CC1 | -11.9% | inactive | inactive |  |  |  |
| COC(=O)C[C@@H]1C(C(=O)O)=CO[C@@H](O[C@@H]2O[C@H](CO)[C@@H](O)[C@H](O)[C@H]2O)/C1=C\COC(=O)/C=C\c1ccccc1 | 26% | inactive | inactive |  |  |  |
| COc1c2c(nc3occc13)C(CC=C(C)C)(OC)C(O)CC2 (configuration not stated) | 5.34% | inactive | inactive |  |  |  |
| O=C(CCCN1CCN(c2ccc(F)cc2)CC1)NC1c2ccccc2CSc2ccccc21 (configuration not stated) | -15% | inactive | inactive |  |  |  |
| C=C1C[C@]23C[C@H]1CC[C@H]2[C@]1(C)CCC[C@@](C)(C(=O)O)[C@H]1[C@@H]3C(=O)O | -8.04% | inactive | inactive |  |  |  |
| C=C[C@H]1[C@H](O[C@@H]2O[C@H](CO)[C@@H](O)[C@H](O)[C@H]2O)OC=C2C(=O)OCC[C@]21O | -8.04% | inactive | inactive |  |  |  |
| CC(C)c1ccc2c(c1)[C@H](O)CC1[C@@](C)(C(=O)O)CCC[C@]21C (some centres not stated) | -4.46% | inactive | inactive |  |  |  |
| COC1CC(=O)C23C(=O)NC(CC(C)C)C2C(C)C(C)=CC3/C=C(\C)CCC(O)C1O (configuration not stated) | 23.7% | inactive | inactive |  |  |  |
| CC1C2=CC(=O)OC2(O)CC2C1C(OC(=O)c1ccccc1)C(OC(=O)c1ccccc1)C1(O)C2(C)CCC(O)C1(C)C(=O)O (configuration not stated) | 26.7% | inactive | inactive |  |  |  |
| Cc1cc(C)c(NC(=O)N(Cc2ccc3c(c2)Cc2ccccc2-3)C2CCCCCC2)c(C)c1 | 15.3% | inactive | inactive |  |  |  |
| NC[C@@H]1O[C@@H](O[C@@H]2[C@@H](O[C@@H]3O[C@H](CO)[C@@H](O)[C@H]3O)[C@H](O)[C@@H](N)C[C@H]2N)[C@@H](N)[C@H](O)[C@H]1O | -0.893% |  |  | -0.412% [at 11.2 µM] | -9.15% [at 11.2 µM] |  |
| C=C1CCC2C(C)(C)CCC[C@]2(C)[C@H]1CC/C(C)=C/C(=O)O (some centres not stated) | -3.82% | inactive | inactive |  |  |  |
| C/C=C(\C)C(=O)OCC1OC(OCC2OC(OC3(CO)OC(CO)C(O)C3O)C(O)C(O)C2O)C(O)C(O)C1O (configuration not stated) | -9.16% | inactive | inactive |  |  |  |
| c1cc(-c2cc(C3CCNCC3)[nH]n2)ccn1 | 1.79% | inactive | inactive |  |  |  |
| CC1(C)S[C@@H]2[C@H](NC(=O)[C@H](N)c3ccc(O)cc3)C(=O)N2[C@H]1C(=O)O | -5% | inactive | inactive |  |  |  |
| CO[C@H]1O[C@@H]2O[C@]3(C)CC[C@H]4[C@H](C)CC[C@@H]([C@H]1C)[C@@]24OO3 | 10.3% | inactive | inactive |  |  |  |
